# Source: PMC8384837, “Expanding the binding specificity for RNA recognition by a PUF domain”
# Experiments:
# Assay in all cases: yeast three-hybrid, YBZ-1, SC-Leu-His + 0.5 mM 3-AT, 4 days
# Settings in all cases: tags: N-Gal4 AD-HA kept; label: inside an RPR1-promoter hybrid RNA with tandem MS2 sites; ssRNA
# PUM1 PUF domain R2-IVF = PUM1 PUF domain R2-IVF (Homo sapiens, UniProt Q14671 828-1176, N899I;Y900V;Q903F)
# Procedure, shortened: (§1)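 Each repeat of the Pumilio-1 PUF domain was randomized at its three base-contacting residues, and these libraries were co-expressed from a centromeric plasmid with matching RNA elements in strain YBZ-1. After four days on SC-Leu (input) or SC-Leu-His + 0.5 mM 3-AT (selection), the repeat regions were PCR-amplified and Illumina-sequenced. The interaction score compares variant frequency between input and selection as a log change, computed in log2 with a pseudocount of 1 for absent variants.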
# PUM1 PUF domain R5-QNR = PUM1 PUF domain R5-QNR (Homo sapiens, UniProt Q14671 828-1176, C1007Q;R1008N;Q1011R)
# Procedure, shortened: as §1
# PUM1 PUF domain R4-EWD = PUM1 PUF domain R4-EWD (Homo sapiens, UniProt Q14671 828-1176, N971E;H972W;Q975D)
# Procedure, shortened: as §1
# PUM1 PUF domain R8-LYR = PUM1 PUF domain R8-LYR (Homo sapiens, UniProt Q14671 828-1176, N1122L;Q1126R)
# Procedure, shortened: as §1
sequence,measurement,setting,value
GGCUAGAACUAGUGGAUCCCCCGGCGCCCGGCGGCUCGAGCCCGGGUAAGUGUAAAGAGUCUGCAUGCCGCCGGGCGCCAUGCCUGCAGGUCGACUCUAGAAAACAUG,binding signal,PUM1 PUF domain R2-IVF,4.01 log2 enrichment (interaction score)
GGCUAGAACUAGUGGAUCCCCCGGCGCCCGGCGGCUCGAGCCCGGGUAAGUGUUAAUAGUCUGCAUGCCGCCGGGCGCCAUGCCUGCAGGUCGACUCUAGAAAACAUG,binding signal,PUM1 PUF domain R5-QNR,2.93 log2 enrichment (interaction score)
GGCUAGAACUAGUGGAUCCCCCGGCGCCCGGCGGCUCGAGCCCGGGUAAGUGUAGAUAGUCUGCAUGCCGCCGGGCGCCAUGCCUGCAGGUCGACUCUAGAAAACAUG,binding signal,PUM1 PUF domain R4-EWD,4.33 log2 enrichment (interaction score)
GGCUAGAACUAGUGGAUCCCCCGGCGCCCGGCGGCUCGAGCCCGGGUAAGCGUAAAUAGUCUGCAUGCCGCCGGGCGCCAUGCCUGCAGGUCGACUCUAGAAAACAUG,binding signal,PUM1 PUF domain R8-LYR,5.06 log2 enrichment (interaction score)
